Common to all, as to experiment: log2 fold change, soluble protein after heating vs DMSO (PISA); higher = thermal stabilisation; K562 cells, 10 uM, 30 min; active = over 0.2 and 3.5 SD of the protein, either way, in both replicates (recomputed)
The target of one test is YAE1 (UniProt Q9NRH1). The gist of the method:
(§1)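 For each measurement, 10 μM compound was applied for 30 min to K562 cells at 2×10^6 cells/mL. Aliquots were heated for 3 min across 48°C-58°C, pooled, and extracted in PBS with 0.5% NP-40 at 4°C; the supernatant after 21,000xg for 90 min was soluble protein. This was quantified by TMTpro 16plex LC-MS/MS with channel sums equalised, and thermal stability was reported relative to control samples from duplicates, on a log2 fold-change scale.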

Another test concerns the target YBX1 (UniProt P67809). The gist of the method: as §1
The next test has as its target YES1 (UniProt P07947). Put shortly: as §1
Another test concerns the target YIPF4 (UniProt Q9BSR8). The gist of the method:
as §1

The target of another test is YIPF5 isoform 3 (UniProt Q969M3). Put shortly: as §1
A further test concerns the target YIPF6 (UniProt Q96EC8). The gist of the method: as §1
Another test deals with YLPM1 (UniProt P49750). The gist of the method: as §1
Another test deals with YOD1 (UniProt Q5VVQ6). The gist of the method:
as §1

The target in another test is YPEL5 (UniProt P62699). The gist of the method:
as §1

Drawing on the supplement of paper PMC10849652, this text covers log2 fold change for 9 compounds.

The full data set covers some 7,900 targets. This sample favours those with a hit. About 0.6% of all pairs of compound and target were hits. Values without a mark were called inactive.

Chain of YIPF6 (Q96EC8 whole entry, looked up): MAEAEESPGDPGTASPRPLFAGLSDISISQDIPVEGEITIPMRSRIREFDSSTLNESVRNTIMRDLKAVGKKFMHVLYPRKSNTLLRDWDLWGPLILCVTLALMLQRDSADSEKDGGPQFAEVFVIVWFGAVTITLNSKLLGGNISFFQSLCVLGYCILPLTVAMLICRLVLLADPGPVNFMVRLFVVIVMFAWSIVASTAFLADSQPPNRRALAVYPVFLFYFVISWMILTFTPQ
Chain of YES1 (P07947 whole entry, looked up): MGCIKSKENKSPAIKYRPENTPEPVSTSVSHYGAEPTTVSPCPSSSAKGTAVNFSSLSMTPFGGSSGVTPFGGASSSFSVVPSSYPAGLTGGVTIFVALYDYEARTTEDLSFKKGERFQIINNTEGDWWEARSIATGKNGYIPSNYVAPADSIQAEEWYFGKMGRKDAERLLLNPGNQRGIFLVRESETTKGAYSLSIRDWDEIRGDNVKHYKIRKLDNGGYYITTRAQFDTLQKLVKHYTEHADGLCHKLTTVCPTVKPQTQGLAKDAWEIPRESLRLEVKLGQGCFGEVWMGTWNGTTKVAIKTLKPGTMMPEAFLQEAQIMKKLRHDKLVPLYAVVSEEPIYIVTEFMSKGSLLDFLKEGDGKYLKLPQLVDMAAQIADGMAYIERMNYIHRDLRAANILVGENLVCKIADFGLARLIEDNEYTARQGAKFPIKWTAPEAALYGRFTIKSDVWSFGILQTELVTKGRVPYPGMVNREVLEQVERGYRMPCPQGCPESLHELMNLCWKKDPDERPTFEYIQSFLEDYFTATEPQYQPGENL
Chain of YBX1 (P67809 whole entry, looked up): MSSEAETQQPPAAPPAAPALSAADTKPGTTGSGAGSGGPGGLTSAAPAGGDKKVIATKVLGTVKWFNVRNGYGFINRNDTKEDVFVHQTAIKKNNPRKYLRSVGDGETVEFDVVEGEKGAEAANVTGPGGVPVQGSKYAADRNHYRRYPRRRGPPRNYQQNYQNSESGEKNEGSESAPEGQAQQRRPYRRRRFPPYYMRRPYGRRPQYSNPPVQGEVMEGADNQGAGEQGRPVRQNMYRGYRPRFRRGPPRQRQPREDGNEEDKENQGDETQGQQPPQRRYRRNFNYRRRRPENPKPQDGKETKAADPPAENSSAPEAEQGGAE
Chain of YOD1 (Q5VVQ6 whole entry, looked up): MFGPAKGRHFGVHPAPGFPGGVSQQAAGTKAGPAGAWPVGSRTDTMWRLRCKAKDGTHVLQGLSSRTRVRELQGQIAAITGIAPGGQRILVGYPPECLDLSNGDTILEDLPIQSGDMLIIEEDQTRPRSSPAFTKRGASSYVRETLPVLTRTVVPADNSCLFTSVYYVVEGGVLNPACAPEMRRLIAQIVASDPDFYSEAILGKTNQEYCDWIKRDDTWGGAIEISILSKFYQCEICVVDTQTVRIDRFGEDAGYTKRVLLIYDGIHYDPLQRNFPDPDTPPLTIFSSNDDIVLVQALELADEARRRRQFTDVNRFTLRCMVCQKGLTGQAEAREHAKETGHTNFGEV
Chain of YPEL5 (P62699 whole entry, looked up): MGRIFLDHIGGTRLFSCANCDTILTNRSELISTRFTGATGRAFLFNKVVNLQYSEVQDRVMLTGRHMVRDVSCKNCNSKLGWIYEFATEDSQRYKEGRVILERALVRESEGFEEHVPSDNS
Chain of YIPF4 (Q9BSR8 whole entry, looked up): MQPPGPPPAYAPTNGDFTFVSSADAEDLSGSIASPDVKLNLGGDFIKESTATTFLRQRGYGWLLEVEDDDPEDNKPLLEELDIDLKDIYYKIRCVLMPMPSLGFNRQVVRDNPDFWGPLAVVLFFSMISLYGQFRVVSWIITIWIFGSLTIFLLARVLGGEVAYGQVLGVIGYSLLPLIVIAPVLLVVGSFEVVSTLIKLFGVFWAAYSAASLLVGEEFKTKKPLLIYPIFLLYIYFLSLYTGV
Chain of YLPM1 (P49750 whole entry, looked up): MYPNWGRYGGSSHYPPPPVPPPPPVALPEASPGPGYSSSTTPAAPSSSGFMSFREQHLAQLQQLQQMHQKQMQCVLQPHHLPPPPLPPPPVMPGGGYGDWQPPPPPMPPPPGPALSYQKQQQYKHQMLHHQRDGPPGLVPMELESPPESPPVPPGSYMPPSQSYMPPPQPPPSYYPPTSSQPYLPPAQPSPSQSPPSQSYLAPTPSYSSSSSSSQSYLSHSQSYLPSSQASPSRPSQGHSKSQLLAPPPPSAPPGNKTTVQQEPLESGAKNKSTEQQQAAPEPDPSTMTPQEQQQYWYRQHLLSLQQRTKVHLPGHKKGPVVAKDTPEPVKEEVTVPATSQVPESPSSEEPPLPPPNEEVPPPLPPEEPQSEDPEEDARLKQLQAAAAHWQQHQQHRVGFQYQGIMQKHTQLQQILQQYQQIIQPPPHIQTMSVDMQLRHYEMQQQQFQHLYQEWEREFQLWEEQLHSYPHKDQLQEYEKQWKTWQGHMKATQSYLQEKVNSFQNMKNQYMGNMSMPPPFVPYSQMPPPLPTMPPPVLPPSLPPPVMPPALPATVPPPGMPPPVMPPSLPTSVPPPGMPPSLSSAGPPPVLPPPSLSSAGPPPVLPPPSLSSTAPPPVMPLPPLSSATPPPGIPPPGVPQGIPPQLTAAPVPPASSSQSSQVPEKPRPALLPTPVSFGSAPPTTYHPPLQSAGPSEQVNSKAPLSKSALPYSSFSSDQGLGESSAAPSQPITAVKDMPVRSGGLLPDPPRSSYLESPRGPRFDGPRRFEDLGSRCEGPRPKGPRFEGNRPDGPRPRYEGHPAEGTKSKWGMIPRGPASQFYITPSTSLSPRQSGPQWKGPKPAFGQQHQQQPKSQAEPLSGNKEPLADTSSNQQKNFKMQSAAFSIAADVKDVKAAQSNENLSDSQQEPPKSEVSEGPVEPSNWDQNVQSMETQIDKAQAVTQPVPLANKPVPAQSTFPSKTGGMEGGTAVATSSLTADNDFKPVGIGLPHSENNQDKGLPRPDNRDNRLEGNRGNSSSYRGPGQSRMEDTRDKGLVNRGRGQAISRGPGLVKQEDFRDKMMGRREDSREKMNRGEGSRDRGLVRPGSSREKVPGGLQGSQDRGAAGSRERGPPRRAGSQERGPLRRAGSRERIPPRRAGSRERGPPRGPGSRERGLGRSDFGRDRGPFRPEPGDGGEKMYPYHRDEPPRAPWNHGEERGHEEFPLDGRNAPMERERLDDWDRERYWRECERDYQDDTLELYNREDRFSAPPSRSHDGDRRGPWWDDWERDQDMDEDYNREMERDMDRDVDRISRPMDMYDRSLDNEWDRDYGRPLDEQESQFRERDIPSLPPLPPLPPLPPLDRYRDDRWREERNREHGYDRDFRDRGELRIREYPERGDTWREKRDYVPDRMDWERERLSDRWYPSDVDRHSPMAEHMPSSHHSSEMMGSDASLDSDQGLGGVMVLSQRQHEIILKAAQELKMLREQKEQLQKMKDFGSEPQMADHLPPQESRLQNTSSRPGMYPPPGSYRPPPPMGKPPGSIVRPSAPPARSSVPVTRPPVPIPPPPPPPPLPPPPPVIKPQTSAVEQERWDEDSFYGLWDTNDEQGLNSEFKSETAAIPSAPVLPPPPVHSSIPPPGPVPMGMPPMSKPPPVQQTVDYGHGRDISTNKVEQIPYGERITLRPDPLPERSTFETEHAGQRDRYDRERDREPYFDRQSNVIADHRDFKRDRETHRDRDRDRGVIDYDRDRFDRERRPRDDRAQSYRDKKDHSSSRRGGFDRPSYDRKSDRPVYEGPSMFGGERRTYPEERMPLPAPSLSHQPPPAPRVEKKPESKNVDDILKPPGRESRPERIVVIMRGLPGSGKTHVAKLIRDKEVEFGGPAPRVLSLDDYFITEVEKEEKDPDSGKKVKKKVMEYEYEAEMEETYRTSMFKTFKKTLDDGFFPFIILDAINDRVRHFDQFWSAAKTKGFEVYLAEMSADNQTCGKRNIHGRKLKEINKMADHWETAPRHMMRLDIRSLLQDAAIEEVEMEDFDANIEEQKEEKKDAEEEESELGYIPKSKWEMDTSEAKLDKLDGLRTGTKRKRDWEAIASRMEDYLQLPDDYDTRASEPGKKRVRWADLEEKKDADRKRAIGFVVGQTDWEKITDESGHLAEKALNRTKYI
Chain of YAE1 (Q9NRH1 whole entry, looked up): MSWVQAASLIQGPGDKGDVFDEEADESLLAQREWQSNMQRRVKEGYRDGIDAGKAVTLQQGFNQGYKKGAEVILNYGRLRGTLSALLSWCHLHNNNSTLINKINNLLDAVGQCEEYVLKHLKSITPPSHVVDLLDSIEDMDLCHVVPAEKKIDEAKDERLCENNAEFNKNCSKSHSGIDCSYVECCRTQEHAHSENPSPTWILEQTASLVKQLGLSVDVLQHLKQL
Chain of YIPF5 isoform 3 (Q969M3 whole entry, looked up, canonical isoform): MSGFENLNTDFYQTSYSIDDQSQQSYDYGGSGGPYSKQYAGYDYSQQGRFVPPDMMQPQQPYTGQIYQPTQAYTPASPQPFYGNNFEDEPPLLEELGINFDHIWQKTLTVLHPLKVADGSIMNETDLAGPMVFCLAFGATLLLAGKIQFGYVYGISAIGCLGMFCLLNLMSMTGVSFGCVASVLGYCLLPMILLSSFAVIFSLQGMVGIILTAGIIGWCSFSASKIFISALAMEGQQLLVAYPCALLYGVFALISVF

Take `CC(C)C[C@@H](C=O)NC(=O)[C@H](CC(C)C)NC(=O)[C@H](CC(C)C)NC(=O)OCc1ccccc1`: the log2 fold change in the test with YAE1 was 0.007; with YBX1 it was 0.083; with YES1 it was 0.068; in the test with YIPF4, -0.016; with YIPF5 isoform 3, -0.012; with YIPF6, 0.02. Moreover, the log2 fold change with YLPM1 was 0.028; in the test with YOD1, 0.045; with YPEL5, 0.05.
As for `Cc1ncc(-c2ccnc(Nc3ccc(S(C)(=O)=O)cc3)n2)n1C(C)C`, the log2 fold change in the test with YAE1 was 0.042; with YBX1, 0.013; with YES1, -0.051; with YIPF4, -0.005; with YIPF5 isoform 3, -0.03; with YIPF6, -0.023. The log2 fold change with YLPM1 is -0.011; in the test with YOD1 it was -0.018; in the test with YPEL5 it was 0.036.
As to `CS(=O)(=O)c1ccc(-c2cnc(N)c(C(=O)Nc3ccccc3)n2)cc1`, the log2 fold change with YAE1 is 0.011; with YBX1, -0.101; with YIPF4, 0.013; with YIPF5 isoform 3 it was -0.093; in the test with YIPF6, 0.199; with YLPM1, -0.051. The log2 fold change was 0.117 with YOD1 and 0.152 with YPEL5.
Turning to `Cc1cccc(CC(=O)N2CCc3c2ccc(-c2cn(C)c4ncnc(N)c24)c3F)n1`, the log2 fold change was 0.008 with YAE1; -0.024 with YBX1; 0.007 with YES1; -0.042 with YIPF4; 0.06 with YIPF5 isoform 3; -0.006 with YIPF6. Also, the log2 fold change is -0.05 in the test with YLPM1, 0.041 with YOD1 and 0.198 with YPEL5.
Turning to `C[C@H](Nc1ncnc2nc[nH]c12)c1cc2cccc(Cl)c2c(=O)n1-c1ccccc1` [duvelisib], the log2 fold change was -0.021 in the test with YAE1; -0.208 with YBX1; 0.062 with YES1; 0.163 with YIPF4; -0.107 in the test with YIPF5 isoform 3; 0.259 with YIPF6. The figures for the log2 fold change with YLPM1, with YOD1 and with YPEL5 were 0.08, 0.033 and -0.084, respectively.
With `CN1CCN(CCOc2cc(OC3CCOCC3)c3c(Nc4c(Cl)ccc5c4OCO5)ncnc3c2)CC1` [saracatinib], the log2 fold change was 0.025 with YAE1; -0.027 with YBX1; -0.551 (active) with YES1; 0.072 with YIPF4; 0.007 with YIPF5 isoform 3; -0.023 with YIPF6. Besides, the results for the log2 fold change in the test with YLPM1, with YOD1 and in the test with YPEL5 were 0, -0.034 and 0.069, respectively.
As to `CCCS(=O)(=O)Nc1ccc(F)c(C(=O)c2c[nH]c3ncc(Cl)cc23)c1F`, the log2 fold change with YAE1 was -0.037; with YBX1, -0.137; in the test with YES1, -0.217; in the test with YIPF4 it was -0.01; in the test with YIPF5 isoform 3 it was -0.096; in the test with YIPF6, 0.004. Also, the log2 fold change in the test with YLPM1 is 0.047; with YOD1, 0.033; with YPEL5, -0.127.
Take `CON(C)C(=O)N1N=C(c2cc(F)ccc2F)S[C@@]1(CCCN)c1ccccc1` [filanesib]: the log2 fold change with YAE1 was 0.133; in the test with YBX1, 0.202; in the test with YIPF4, 0.077; with YIPF5 isoform 3, 0.017; in the test with YIPF6 it was -0.08; in the test with YLPM1 it was 0.083. Further, the log2 fold change with YOD1 was -0.067; with YPEL5, 0.413.
As to `Cc1cc(SCc2sc(-c3ccc(C(F)(F)F)cc3)nc2C)ccc1OCC(=O)O`, the log2 fold change is 0.021 with YAE1; -0.024 with YBX1; 0.06 with YES1; -0.04 in the test with YIPF4; 0.015 in the test with YIPF5 isoform 3; -0.175 in the test with YIPF6. Moreover, the log2 fold change with YLPM1 was 0; with YOD1, 0.061; with YPEL5 it was 0.098.
